{
  "source": "PubChem BioAssay (Tox21)",
  "note": "Inconclusive results are not listed. A number with no mark means an inactive call. Activity calls are given as the source filed them. Unless noted, calls come from the whole dose curve. % is set by controls: 0 for no effect and ±100 for the full control effect.",
  "data": [
    {"test": "qHTS assay for small molecules that induce genotoxicity in human embryonic kidney cells expressing luciferase-tagged ATAD5 (AID 651632; active = well fitted activation curve with a large enough effect in the repeat runs; note: nearly all actives have a fitted effect of over 15% in size; note: potency is the fitted concentration of half-maximal effect)", "conditions": "HEK293T ATAD5-luciferase induction, 16 h; series mostly up to 83.3 µM; activation: at the top concentration", "summary_of_the_method": "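Reporter cells (HEK293T) express luciferase-tagged ATAD5, a protein that accumulates after DNA damage. Treat 16 hr at 37C/5% CO2, add Amplite, wait 30 min at RT, and read luminescence.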", "values": [
      {"smiles": "CC/C=C/CCCCCCCCCCOC(C)=O", "activation": "1.79%"},
      {"smiles": "Cc1ccc(Br)cc1", "activation": "-0.318%"},
      {"smiles": "O=C(O)/C=C(\\CC(=O)O)C(=O)O", "activation": "1.84%"},
      {"smiles": "C=CCON/C(CCC)=C1\\C(=O)CC(C)(C)C(C(=O)OC)=C1O", "activation": "1.65%"},
      {"smiles": "CCOc1ccccc1OCCN[C@H](C)Cc1ccc(OC)c(S(N)(=O)=O)c1", "activation": "-0.986%"},
      {"smiles": "CCCCCCCCCCCCCCBr", "activation": "2.15% [at 95.3 µM]"},
      {"smiles": "CCN1CCN(C(=O)N[C@@H](C(=O)N[C@@H]2C(=O)N3[C@@H]2SC(C)(C)[C@H]3C(=O)O)c2ccccc2)C(=O)C1=O", "activation": "3.32%"},
      {"smiles": "CCCCNCC", "activation": "-0.917%"},
      {"smiles": "C[Si](C)(C)O[Si](O)(O)O", "activation": "2.9%"},
      {"smiles": "O=C(CCBr)N1CCN(C(=O)CCBr)CC1", "activation": "-3.7%"},
      {"smiles": "Cc1ccccc1OCC(=O)O", "activation": "4.55%"},
      {"smiles": "C/C(=N\\O)c1ccc(OCC(=O)N2CCCCC2)cc1", "Potency": "23.7 µM (active)"},
      {"smiles": "CC/C=C\\CCCCCCCCCCOC(C)=O", "activation": "2.56%"},
      {"smiles": "COCc1nnc(-c2ccc[n+]([O-])c2)n1-c1c(Cl)c(Cl)cc2[nH]c(=O)c(=O)[nH]c12", "activation": "1.72%"},
      {"smiles": "CC1(C)S[C@@H]2[C@H](NC(=O)Cc3ccccc3)C(=O)N2[C@H]1C(=O)O", "note": "(tested in a mixture with another compound)", "activation": "2.14%"},
      {"smiles": "CC1=C(O)C(=O)CO1", "activation": "1.65%"},
      {"smiles": "CC(C)C(C)C", "activation": "-2.92%"},
      {"smiles": "O=C(O)Cc1c(Cl)ccc(Cl)c1Cl", "activation": "1.89%"},
      {"smiles": "CCC(=O)OCCOc1ccccc1", "activation": "-0.615%"},
      {"smiles": "N=C(N)S(=O)O", "activation": "0.707%"},
      {"smiles": "CC(C)(C)C(=O)CCc1ccc(Cl)cc1", "activation": "1%"},
      {"smiles": "CC[C@@]1(c2ccccc2)NC(=O)N(C)C1=O", "activation": "-2.01%"},
      {"smiles": "CCCCCCCCS(=O)(=O)O", "activation": "2.69% [at 95.3 µM]"},
      {"smiles": "C=CCCCCCCCCCCCCCC", "activation": "1.37% [at 39.1 µM]"},
      {"smiles": "N#CC1(N)CCCCC1", "activation": "1.36% [at 95.3 µM]"},
      {"smiles": "BrCCOc1ccccc1", "activation": "0.789% [at 95.3 µM]"},
      {"smiles": "O=C1CC2(CCCC2)CC(=O)N1CCNCC1COc2ccccc2O1", "note": "(stereo unspecified)", "activation": "-4.64%"},
      {"smiles": "CCOC(=O)c1ccc(N(C)C)cc1", "activation": "8.53%"},
      {"smiles": "N=C(N)N1CCc2ccccc2C1", "activation": "2.24%"},
      {"smiles": "CNC(C)=O", "activation": "1.25%"},
      {"smiles": "C=CCN(CC=C)CC=C", "activation": "0.568%"},
      {"smiles": "CCCCN1C(=O)c2ccccc2C1=O", "activation": "1.78% [at 95.3 µM]"},
      {"smiles": "COc1cc(NS(=O)(=O)c2ccc(N)cc2)ncn1", "activation": "-1.03% [at 39.1 µM]"},
      {"smiles": "NNC(=O)CCCCC(=O)NN", "activation": "-0.418%"}
    ]},
    {"test": "qHTS assay for small molecule agonists of the p53 signaling pathway - cell viability (AID 651633);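 note: p53RE-bla HCT reporter cells with a stable beta-lactamase p53 reporter; nearly all actives have a fitted effect of over 30% in size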", "conditions": "p53RE-bla HCT-116 viability, ATP luminescence, 16 h; series mostly up to 83.3 µM; activity change, negative = cytotoxicity: at the top concentration", "summary_of_the_method": "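p53RE-bla cells were treated with compound for 16 hours at 37 C. Cytotoxicity was then measured as CellTiter-Glo luminescence after 30 min at room temperature.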", "values": [
      {"smiles": "Cc1ccc(Br)cc1", "activity change, negative = cytotoxicity": "-14.5%"},
      {"smiles": "O=C(O)/C=C(\\CC(=O)O)C(=O)O", "activity change, negative = cytotoxicity": "16.8%"},
      {"smiles": "C=CCON/C(CCC)=C1\\C(=O)CC(C)(C)C(C(=O)OC)=C1O", "activity change, negative = cytotoxicity": "-4.32%"},
      {"smiles": "CCOc1ccccc1OCCN[C@H](C)Cc1ccc(OC)c(S(N)(=O)=O)c1", "activity change, negative = cytotoxicity": "18.4%"},
      {"smiles": "CCCCCCCCCCCCCCBr", "activity change, negative = cytotoxicity": "-8.47% [at 95.3 µM]"},
      {"smiles": "CCN1CCN(C(=O)N[C@@H](C(=O)N[C@@H]2C(=O)N3[C@@H]2SC(C)(C)[C@H]3C(=O)O)c2ccccc2)C(=O)C1=O", "activity change, negative = cytotoxicity": "10.7%"},
      {"smiles": "CCCCNCC", "activity change, negative = cytotoxicity": "-20.4%"},
      {"smiles": "C[Si](C)(C)O[Si](O)(O)O", "activity change, negative = cytotoxicity": "23.4%"},
      {"smiles": "O=C(CCBr)N1CCN(C(=O)CCBr)CC1", "activity change, negative = cytotoxicity": "-8.77%"},
      {"smiles": "Cc1ccccc1OCC(=O)O", "activity change, negative = cytotoxicity": "-8.53%"},
      {"smiles": "C/C(=N\\O)c1ccc(OCC(=O)N2CCCCC2)cc1", "activity change, negative = cytotoxicity": "-8.44%"},
      {"smiles": "COCc1nnc(-c2ccc[n+]([O-])c2)n1-c1c(Cl)c(Cl)cc2[nH]c(=O)c(=O)[nH]c12", "activity change, negative = cytotoxicity": "17.2%"},
      {"smiles": "CC1(C)S[C@@H]2[C@H](NC(=O)Cc3ccccc3)C(=O)N2[C@H]1C(=O)O", "note": "(tested in a mixture with another compound)", "activity change, negative = cytotoxicity": "21.7%"},
      {"smiles": "CC(C)C(C)C", "activity change, negative = cytotoxicity": "18.5%"},
      {"smiles": "O=C(O)Cc1c(Cl)ccc(Cl)c1Cl", "activity change, negative = cytotoxicity": "6.7%"},
      {"smiles": "CCC(=O)OCCOc1ccccc1", "activity change, negative = cytotoxicity": "15.2%"},
      {"smiles": "CC(C)(C)C(=O)CCc1ccc(Cl)cc1", "activity change, negative = cytotoxicity": "30%"},
      {"smiles": "CC[C@@]1(c2ccccc2)NC(=O)N(C)C1=O", "activity change, negative = cytotoxicity": "9.91%"},
      {"smiles": "CCCCCCCCS(=O)(=O)O", "activity change, negative = cytotoxicity": "-7.16% [at 95.3 µM]"},
      {"smiles": "C=CCCCCCCCCCCCCCC", "activity change, negative = cytotoxicity": "23.3% [at 39.1 µM]"},
      {"smiles": "N#CC1(N)CCCCC1", "activity change, negative = cytotoxicity": "17.7% [at 95.3 µM]"},
      {"smiles": "CN(C)c1ccncc1", "activity change, negative = cytotoxicity": "7.38%"},
      {"smiles": "BrCCOc1ccccc1", "activity change, negative = cytotoxicity": "5.39% [at 95.3 µM]"},
      {"smiles": "CCOC(=O)c1ccc(N(C)C)cc1", "activity change, negative = cytotoxicity": "16.4%"},
      {"smiles": "C=CCN(CC=C)CC=C", "activity change, negative = cytotoxicity": "11.2%"},
      {"smiles": "CCCCN1C(=O)c2ccccc2C1=O", "activity change, negative = cytotoxicity": "11.9% [at 95.3 µM]"},
      {"smiles": "COc1cc(NS(=O)(=O)c2ccc(N)cc2)ncn1", "activity change, negative = cytotoxicity": "9.36% [at 39.1 µM]"},
      {"smiles": "NNC(=O)CCCCC(=O)NN", "activity change, negative = cytotoxicity": "-10.6%"}
    ]},
    {"test": "qHTS assay for small molecules that induce genotoxicity in human embryonic kidney cells expressing luciferase-tagged ATAD5 - cell viability (AID 651634); note: nearly all actives have a fitted effect of over 25% in size", "conditions": "HEK293T ATAD5-luc cells viability, CellTiter-Fluor, 15.5 h; series mostly up to 83.3 µM; activity, negative = cytotoxicity: at the top concentration", "summary_of_the_method": "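Seeding of 2,000 HEK293T ATAD5-luciferase cells per well preceded pin-tool compound transfer. Plates sat 15.5 hr at 37C under 5% CO2, then fluorescence was read after 30 min with CellTiter-Fluor.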", "values": [
      {"smiles": "CC/C=C/CCCCCCCCCCOC(C)=O", "activity, negative = cytotoxicity": "24.8%"},
      {"smiles": "Cc1ccc(Br)cc1", "activity, negative = cytotoxicity": "9.77%"},
      {"smiles": "O=C(O)/C=C(\\CC(=O)O)C(=O)O", "activity, negative = cytotoxicity": "20%"},
      {"smiles": "C=CCON/C(CCC)=C1\\C(=O)CC(C)(C)C(C(=O)OC)=C1O", "activity, negative = cytotoxicity": "15.9%"},
      {"smiles": "CCOc1ccccc1OCCN[C@H](C)Cc1ccc(OC)c(S(N)(=O)=O)c1", "activity, negative = cytotoxicity": "1.56%"},
      {"smiles": "CCCCCCCCCCCCCCBr", "activity, negative = cytotoxicity": "-8.47% [at 95.3 µM]"},
      {"smiles": "CCN1CCN(C(=O)N[C@@H](C(=O)N[C@@H]2C(=O)N3[C@@H]2SC(C)(C)[C@H]3C(=O)O)c2ccccc2)C(=O)C1=O", "activity, negative = cytotoxicity": "8.19%"},
      {"smiles": "CCCCNCC", "activity, negative = cytotoxicity": "16%"},
      {"smiles": "C[Si](C)(C)O[Si](O)(O)O", "activity, negative = cytotoxicity": "13.8%"},
      {"smiles": "O=C(CCBr)N1CCN(C(=O)CCBr)CC1", "activity, negative = cytotoxicity": "13.6%"},
      {"smiles": "Cc1ccccc1OCC(=O)O", "activity, negative = cytotoxicity": "13.9%"},
      {"smiles": "C/C(=N\\O)c1ccc(OCC(=O)N2CCCCC2)cc1", "activity, negative = cytotoxicity": "13.1%"},
      {"smiles": "CC/C=C\\CCCCCCCCCCOC(C)=O", "activity, negative = cytotoxicity": "5.9%"},
      {"smiles": "COCc1nnc(-c2ccc[n+]([O-])c2)n1-c1c(Cl)c(Cl)cc2[nH]c(=O)c(=O)[nH]c12", "activity, negative = cytotoxicity": "8.15%"},
      {"smiles": "CC1(C)S[C@@H]2[C@H](NC(=O)Cc3ccccc3)C(=O)N2[C@H]1C(=O)O", "note": "(tested in a mixture with another compound)", "activity, negative = cytotoxicity": "16.6%"},
      {"smiles": "CC1=C(O)C(=O)CO1", "activity, negative = cytotoxicity": "13.5%"},
      {"smiles": "CC(C)C(C)C", "activity, negative = cytotoxicity": "21.3%"},
      {"smiles": "O=C(O)Cc1c(Cl)ccc(Cl)c1Cl", "activity, negative = cytotoxicity": "29.3%"},
      {"smiles": "CCC(=O)OCCOc1ccccc1", "activity, negative = cytotoxicity": "4.76%"},
      {"smiles": "N=C(N)S(=O)O", "activity, negative = cytotoxicity": "20.2%"},
      {"smiles": "CC(C)(C)C(=O)CCc1ccc(Cl)cc1", "activity, negative = cytotoxicity": "26.6%"},
      {"smiles": "CC[C@@]1(c2ccccc2)NC(=O)N(C)C1=O", "activity, negative = cytotoxicity": "8.39%"},
      {"smiles": "CCCCCCCCS(=O)(=O)O", "activity, negative = cytotoxicity": "11.1% [at 95.3 µM]"},
      {"smiles": "C=CCCCCCCCCCCCCCC", "activity, negative = cytotoxicity": "5.55% [at 39.1 µM]"},
      {"smiles": "N#CC1(N)CCCCC1", "activity, negative = cytotoxicity": "5.53% [at 95.3 µM]"},
      {"smiles": "BrCCOc1ccccc1", "activity, negative = cytotoxicity": "7.63% [at 95.3 µM]"},
      {"smiles": "O=C1CC2(CCCC2)CC(=O)N1CCNCC1COc2ccccc2O1", "note": "(stereo unspecified)", "activity, negative = cytotoxicity": "-2.22%"},
      {"smiles": "CCOC(=O)c1ccc(N(C)C)cc1", "activity, negative = cytotoxicity": "7.81%"},
      {"smiles": "N=C(N)N1CCc2ccccc2C1", "activity, negative = cytotoxicity": "20.8%"},
      {"smiles": "CNC(C)=O", "activity, negative = cytotoxicity": "18.1%"},
      {"smiles": "C=CCN(CC=C)CC=C", "activity, negative = cytotoxicity": "7.82%"},
      {"smiles": "CCCCN1C(=O)c2ccccc2C1=O", "activity, negative = cytotoxicity": "10% [at 95.3 µM]"},
      {"smiles": "COc1cc(NS(=O)(=O)c2ccc(N)cc2)ncn1", "activity, negative = cytotoxicity": "8.05% [at 39.1 µM]"},
      {"smiles": "NNC(=O)CCCCC(=O)NN", "activity, negative = cytotoxicity": "12%"}
    ]}
  ]
}
